Laboratory results: PubChem BioAssay AID624342 (National Center for Advancing Translational Sciences (NCATS), 2012)
Calls of active or inactive are those of the source. Calls follow the shape of the full dose curve.

test: qHTS for Inducers of the Endoplasmic Reticulum Stress Response (ERSR) in Human Glioma: Hit Validation; details: U87-MG GRP78 promoter luciferase reporter, 16 h
Excerpt: Primary protein unfolding takes place for many diseases, including diabetes and hypoxia, , and triggers a reaction in the cells called ER stress response (ERSR). ). ERSR is designed as a repair mechanism, but ultimately leads to cell death via apoptosis if conditions triggering protein unfolding persist (1). The molecular clue to ERSR activation is the enhancement of the expression of key molecular chaperones, including the glucose regulated protein (GRP) 78. GRP78 is the main sensor for protein folding and the main actuator of the ERSR. In a collaboration between the Southern Research Institute and the NIH Chemical Genomics Center, a cell based screen was developed that reliably uses GRP78 as a sensor to identify small molecules as inducers of ERSR. In resting conditions, GRP78 binds proteins and acts as a natural repressor. Once unfolded proteins are present in the ER, GRP78 releases some of the repressors and binds to the unfolded proteins. The release of the repressors executes the ERSR program. Using a human glioma cell line in a miniaturized, luminescent format, a high-throughput screen was developed to identify actuators of the ERSR. In this assay, the hits identified from primary screen are re-run using the same protocol. NIH Chemical Genomics Center [NCGC] NIH Molecular Libraries Probe Centers Network [MLPCN] MLPCN Grant: DA031669 Assay Submitter (PI): Maurizio Grimaldi, Southern Research Institute (1) Soboloff, J. and S. A. Berger (2002). "Sustained ER Ca2+ depletion suppresses protein synthesis and induces activation-enhanced cell death in mast cells." J Biol Chem 277(16): 13812-20.
Stable transfected human glioma cell line, U87-MG, are dispensed at density 1000 cells/well into Greiner white solid bottom 1536-well assay plates. […] The assay plates will be incubated for 16 hours and developed by adding appropriate quantities of the Promega Bright Glo reagent. The plates will be incubated at room temperature for 10 minutes prior to being transferred into a ViewLux high-throughput CCD imager (PerkinElmer), wherein end-point measurements of luminescence are acquired.

Potency, active:
CC(=O)N1CCOc2cc(S(=O)(=O)Nc3c(C)cccc3C(C)C)c(Cl)cc21 30 µM
CC(C)Cc1nn2c(=O)cc(COC(=O)CNC(=O)c3ccc(C(C)(C)C)cc3)nc2s1 30 µM
Cc1ccc(-c2cc(NC(=O)C(C)Oc3ccc(C)c(C)c3)on2)cc1 (stereo not drawn) 30 µM
